Most compounds without a hit are left out; they make up all but 2.4% or so of the library.
Pol eta inh = blocks human DNA polymerase eta activity; Q9Y253; 1.2% of 390,000 active; recombinant Pol eta, fluorescent DNA replication assay; Potency, µM (titrated, usually from 114 µM), most hits filed as inhibitors
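Pol eta (10 nM) was preincubated with compounds for 15 min at room temperature, after which fluorescent replication substrate (50 nM final) was added to start the reaction. Fluorescence was read kinetically at 0 and 10 min.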
Pol beta inh = blocks human DNA polymerase beta activity | 1.3% of 340,000 active | Potency, µM (titrated, usually from 114 µM), most hits filed as inhibitors | AID 485314 | Pol beta primer extension/strand displacement, fluorescence kinetic
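Kinetic readout of DNA synthesis with strand displacement by Pol beta. Compound and 10 nM enzyme sit 15 min at room temperature; 50 nM substrate starts the reaction, read immediately and at 10 min.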
FEN1 inh = inhibitors of human flap endonuclease 1. 0.35% of 390,000 active. Potency, µM (top dose mostly 114 µM), hits mostly inhibitors. AID 588795. Recombinant FEN1 flap cleavage, fluorescence, 15 min; note: nearly all actives have a fitted effect of over 65% in size
Target sequence (P39748 whole entry, looked up): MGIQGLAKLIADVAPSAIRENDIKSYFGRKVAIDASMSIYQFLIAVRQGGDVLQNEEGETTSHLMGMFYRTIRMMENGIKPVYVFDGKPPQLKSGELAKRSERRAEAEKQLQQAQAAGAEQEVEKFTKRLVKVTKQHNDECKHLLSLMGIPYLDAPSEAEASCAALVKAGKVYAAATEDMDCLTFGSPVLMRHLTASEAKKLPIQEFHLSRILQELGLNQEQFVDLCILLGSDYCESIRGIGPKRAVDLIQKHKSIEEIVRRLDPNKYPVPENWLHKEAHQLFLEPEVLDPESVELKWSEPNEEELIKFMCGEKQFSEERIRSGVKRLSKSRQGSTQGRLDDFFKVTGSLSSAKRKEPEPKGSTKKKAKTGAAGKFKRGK
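Compounds are tested as a concentration series against 10 nM FEN1; after a 15 min room-temperature preincubation, 50 nM substrate starts cleavage, with plate reads at 0 and 15 min. Normalized responses are fitted by a Hill equation.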
WRN helicase inh = inhibitors of human WRN helicase; 0.46% of 360,000 active; AID 651768; Q14191; Potency, µM (doses to about 114 µM), most hits filed as inhibitors; WRN helicase unwinding, fluorescent forked duplex, kinetic; note: nearly all actives have a fitted effect of over 55% in size
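Primary qHTS, 1536-well format. 20 nM WRN + compound, 15 min RT; start with 100 nM forked fluorophore/quencher duplex, 2 mM ATP (final); kinetic read ex 525/em 598 nm.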
Pol iota inh = blocks human DNA polymerase iota activity; AID 588590; Q9UNA4; Pol iota fluorescent replication assay, 10 min; 1% of 390,000 active; Potency, µM (doses to about 115 µM), most hits filed as inhibitors
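Pol iota at 10 nM preincubated 15 min with compounds at room temperature; reaction started with fluorescent substrate, 50 nM final. Fluorescence read kinetically at 0 and 10 min; buffer-only wells as negative control.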
Pol kappa inh = blocks human DNA polymerase kappa activity; Q9UBT6; purified Pol kappa, fluorescent DNA synthesis assay, 10 min; Potency, µM (highest dose often 107 µM), most hits filed as inhibitors; 0.53% of 400,000 active; AID 588579
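Inhibition of 10 nM Pol kappa is measured by a fluorescent read-out at 0 and 10 min following addition of 50 nM substrate (final), with a 15-min room-temperature compound preincubation.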
Numbers stand for hits; – = inactive; ? = inconclusive; · = no result given; ! = not active in a repeat; [ ] = dose if it differs, or a comment. Calls come from the whole dose curve; as a rule, active = well fitted curve in the direction sought with a large enough effect; inconclusive = small, poorly fitted or top-dose-only effect, or another doubt; inactive = no such curve, though single readings can be large; an effect the other way counts as inactive or inconclusive.

SMILES	Pol eta inh	Pol beta inh	FEN1 inh	WRN helicase inh	Pol iota inh	Pol kappa inh
NC(=O)c1ccc(NC(=O)Cc2cccs2)cc1	50µM	40µM	–	–[11.6 µM]	?	?
O=C1c2ccccc2-c2onc3c(N4CCN(CCO)CC4)cc(N4CCN(C(=O)c5ccco5)CC4)c1c23	?	–	44.7µM	–	?	–
NC(=O)[C@@H]1CCCNc2c(I)cc([N+](=O)[O-])cc2C(=O)N[C@@H](CCC(=O)O)C(=O)N[C@@H](CO)C(=O)N1	–	–	–	–	–	–
N#C/C(=C(/O)CSc1nnc(Cc2cccs2)n1C1CCCCC1)c1nc2ccccc2[nH]1	25µM	18µM	–	–[11.6 µM]	?	?
CN1/C(=C/c2cccc[n+]2C)Sc2ccccc21	–	32µM	45µM	–[11.6 µM]	?	–
C=CCSc1nnc2nc3c(nn12)c1cc(C)ccc1n3CC=C	?	25.1µM	–	?	?	–
O=C(Nc1ccc(S(=O)(=O)Nc2nccs2)cc1)c1ccncc1	·	·	·	–	·	·
CCc1ccc2c(c1)C(NC(C)=O)C(=O)N2CC (centres undefined)	–	–	–	–	–	–
Cc1cccc(C(=O)Nc2cc(=O)n(C)c(=O)n2C)c1	–	–	–	–	–	–
CC(=O)C1=C(c2ccccc2)NC(=O)NC1c1ccc(O)c(O)c1 (centres undefined)	?	3.98µM	–	–	39.8µM	79.4µM
N#CC1=C(S)N(c2ccc(F)cc2)C(c2cccs2)NC1=O (centres undefined)	–	–	–	–	–	–
CCCCn1c(SCC(=O)c2ccc(OC)cc2OC)nc2cc(S(N)(=O)=O)ccc21	25µM	40µM	–	?	45µM	?
Cc1nn(C)c(Cl)c1CN1CCN(CCC(C)C)C(CCO)C1 (centres undefined)	–	–	–	–	–	–
CC(=O)NC1C(=O)N(CCN2CCOCC2)c2ccc(F)cc21 (centres undefined)	?	–	50.1µM	–[11.6 µM]	?	–
COc1ccc(-c2nnc(Nc3nc4c(OC)cccc4s3)o2)c(OC)c1	?	–	?	–	?	–
CCCOC(=O)C1=C(C)N(C)C(=O)NC1c1cc2c(cc1[N+](=O)[O-])OCO2 (centres undefined)	–	?	–	–[11.6 µM]	4.5µM	79µM
CCC(=O)NNC(=O)CSc1nnc(-c2ccccc2)c(-c2ccccc2)n1	–	–	–	–	–	–
COc1ccc(CCN2C(=O)CC(Cc3ccc(C)cc3)C2=O)cc1OC (centres undefined)	–	–	–	?	–	–
Cc1ccc(C)n1-c1ccc(C(=O)NCC2CCCO2)cc1 (centres undefined)	?	39.8µM	–	–	?	–
COc1ccc(C(=O)COC(=O)Cc2n[nH]c(=O)c3ccccc23)c(OC)c1	–	·	–	–	–	–
COc1cccc(N2CC(C(=O)Nc3nnc(SCc4cccnc4)s3)CC2=O)c1 (centres undefined)	?	25.1µM	–	–	?	–
Cc1ccsc1C=Nc1ccc(O)cc1	14µM	?	–	35µM	13µM	89µM
CC12CCC(C/C1=N\N=C1\NC(=O)/C(=C\c3ccc(Cl)cc3)S1)C2(C)C (centres undefined)	50µM	–	?	?	–	–
CN(C)S(=O)(=O)c1cccc(NC(=S)Nc2cccc3cnccc23)c1	–	–	?	–	2.8µM	–
CC1(C)SC2C(N3C(=O)C(c4ccccc4)NC3(C)C)C(=O)N2C1C(=O)O (centres undefined)	·	·	·	·	·	7.1µM
SMILES	Pol eta inh	Pol beta inh	FEN1 inh	WRN helicase inh	Pol iota inh	Pol kappa inh
Nc1c(C(=O)Nc2ccc(Br)cc2)sc2nc(-c3ccco3)ccc12	–	–	–	–	–	–
O=C(c1cccs1)N1CCN(Cc2cccnc2)CC1	22.4µM	–	–	–	–	–
Cc1cccc(NC(=O)CNC(=O)Cn2ncc(Cl)c(Cl)c2=O)c1C	3.98µM	·	–	?	15.8µM	?
O=C(NNC(=O)c1ccc(NC(=O)c2ccccc2)cc1)Nc1ccccc1	?	11.2µM	–	–	39.8µM	?
CCN(CC)CCCNC(=S)N1CCC(c2nc3ccccc3[nH]2)CC1	–	–	–	–	–	–
C=CCOc1c(Br)cc(/C=C2/C(=O)ON=C2C)cc1OC	–	–	–	–[11.6 µM]	89µM	–
COc1ccccc1C(=O)N/N=C/C(C)=C/c1ccccc1	–	?	–	–	–	–
O=C(COC(=O)/C=C/c1ccc(F)cc1)Nc1cccc(S(=O)(=O)N2CCCC2)c1	–	–	–	–	–	–
C=CCn1c2ccccc2c2nnc(SCC(N)=O)nc21	–	–	–	–	–	–
COc1ccc2c(c1)Cc1sc(NC(=O)c3ccccc3)nc1-2	–	–	–	–	16µM	–
Cc1nc(SCC(=O)NC(=O)NCc2ccco2)nc(C)c1C	–	18µM	–	–	?	–
